In the antibiotic and cytotoxicity screens of Wong et al. (2023):
About 3,300 (8.5%) of roughly 39,000 compounds were called active. The sample as a whole holds a higher share of actives than the screen did.

Test system: HepG2
Test: cytotoxicity call (relative viability < 0.9)
Conditions: 10 µM

SMILES	cytotoxicity call
C[C@@H]1CN([C@@H](C)CO)C(=O)c2cc(C#Cc3ccncc3)cnc2O[C@@H]1CN(C)S(=O)(=O)c1ccccc1F	inactive
C[C@@H]1CCCCO[C@@H](CN(C)S(=O)(=O)c2ccc(Cl)cc2)[C@H](C)CN([C@H](C)CO)C(=O)c2cc(NS(=O)(=O)c3ccccc3)ccc2O1	active
Cc1ccc(S(=O)(=O)Nc2ccc3c(c2)C(=O)N([C@H](C)CO)C[C@H](C)[C@@H](CN(C)C(=O)c2ccccc2)OCCCC[C@@H](C)O3)cc1	inactive
CN1CCN(C(=O)C[C@H]2C[C@H]3c4cc(NS(=O)(=O)c5ccc(F)cc5)ccc4O[C@H]3[C@@H](CO)O2)CC1	inactive
C[C@@H]1CN([C@@H](C)CO)C(=O)CCCn2nncc2CO[C@H]1CN(C)C(=O)Nc1ccc(C(F)(F)F)cc1	inactive
CC(C)NC(=O)Nc1ccc2c(c1)C(=O)N([C@H](C)CO)C[C@H](C)[C@H](CN(C)C(=O)Nc1ccccc1)OCCCC[C@H](C)O2	inactive
C[C@H]1CN([C@@H](C)CO)C(=O)c2cc(NC(=O)Nc3cccc4ccccc34)ccc2O[C@H]1CN(C)Cc1ccc(C(F)(F)F)cc1	inactive
C[C@@H]1CN([C@H](C)CO)C(=O)CCCn2nncc2CO[C@@H]1CN(C)S(=O)(=O)c1ccc(Cl)cc1	inactive
CC[N+](C)(CC)Cc1ccccc1	inactive
C[C@H](CO)N1C[C@H](C)[C@@H](CN(C)S(C)(=O)=O)Oc2ccc(NC(=O)NC3CCCCC3)cc2C1=O	inactive
C[C@H]1CN([C@@H](C)CO)C(=O)c2cc(NS(C)(=O)=O)ccc2O[C@@H]1CN(C)C(=O)Nc1ccc(F)cc1	active
COc1ccc(NC(=O)N(C)C[C@@H]2Oc3ccc(NC(=O)Nc4cccc5ccccc45)cc3CC(=O)N([C@H](C)CO)C[C@H]2C)cc1	inactive
Cc1noc(C)c1NC(=O)Nc1ccc2c(c1)C(=O)N([C@H](C)CO)C[C@@H](C)[C@H](CN(C)C(=O)Nc1ccccc1)OCCCC[C@@H](C)O2	inactive
C[C@@H]1CN([C@@H](C)CO)C(=O)c2cc(NC(=O)Nc3ccccc3)ccc2O[C@@H]1CN(C)Cc1ccc(C(=O)Nc2ccccc2N)cc1	active
COc1ccccc1CNC(=O)C[C@H]1C[C@@H]2c3cc(NS(=O)(=O)c4ccc(F)cc4)ccc3O[C@@H]2[C@@H](CO)O1	inactive
C[C@H]1CCCCO[C@H](CN(C)Cc2ccc(C(F)(F)F)cc2)[C@@H](C)CN([C@@H](C)CO)C(=O)c2cc(NS(=O)(=O)c3ccc(Cl)cc3)ccc2O1	inactive
NCCCN1CCCN(CCCN)CC1	inactive
C[C@@H]1CN([C@H](C)CO)C(=O)c2cccc(NC(=O)C3CCCCC3)c2O[C@@H]1CN(C)S(=O)(=O)c1cn(C)cn1	inactive
C[C@H]1CN([C@@H](C)CO)C(=O)c2cccc(NS(=O)(=O)c3cn(C)cn3)c2O[C@@H]1CN(C)C(=O)Nc1ccc(F)cc1	inactive
C[C@H](CO)N1C[C@H](C)[C@H](CN(C)C(=O)Nc2ccc(N3CCCCC3)cc2)OCc2cnnn2CCCC1=O	inactive
O=C(C[C@@H]1C[C@H]2c3cc(NC(=O)C4CCOCC4)ccc3O[C@H]2[C@H](CO)O1)NCc1cc(F)ccc1F	inactive

SMILES	cytotoxicity call
C[C@H]1CCCCO[C@@H](CN(C)C(=O)C2CCCCC2)[C@@H](C)CN([C@@H](C)CO)C(=O)c2cc(NC(=O)Nc3ccc(C(F)(F)F)cc3)ccc2O1	active
O=C(CCCN1CCN(c2ccccn2)CC1)c1ccc(F)cc1	inactive
C[C@@H]1CN([C@H](C)CO)C(=O)c2cc(NC(=O)Cc3cn(C)c4ccccc34)ccc2O[C@H]1CN(C)C(=O)Nc1ccc(C(F)(F)F)cc1	active
COc1ccccc1NC(=O)N(C)C[C@H]1Oc2ncc(Br)cc2C(=O)N([C@H](C)CO)C[C@H]1C	inactive
NC(Cc1cc(I)c(Oc2ccc(O)c(I)c2)c(I)c1)C(=O)O (stereo not drawn)	inactive
C[C@@H]1CN([C@@H](C)CO)C(=O)c2cc(NS(=O)(=O)c3cn(C)cn3)ccc2O[C@@H]1CN(C)C(=O)Nc1ccccc1	inactive
C[C@@H]1CN([C@@H](C)CO)C(=O)c2cccc(NS(=O)(=O)c3ccccc3)c2O[C@@H]1CN(C)Cc1ccc(-c2ccccc2)cc1	inactive
C[C@@H]1CN([C@H](C)CO)C(=O)Cc2cc(NC(=O)Nc3ccc(C(F)(F)F)cc3)ccc2O[C@@H]1CN(C)S(=O)(=O)c1ccc(Cl)cc1	active
C[C@@H]1CCCCO[C@@H](CN(C)S(=O)(=O)c2ccc(F)cc2)[C@H](C)CN([C@@H](C)CO)C(=O)c2cc(NS(=O)(=O)c3ccc(Cl)cc3)ccc2O1	inactive
C[C@H]1CN([C@@H](C)CO)C(=O)Cc2cc(NS(=O)(=O)c3ccc(F)cc3)ccc2O[C@@H]1CN(C)Cc1ccncc1	inactive
O=C(O)CCN=C1NC(=O)CS1	active
CCCOc1ccnc2c1c(=O)n(C)c(=O)n2C	inactive
O=C(Cc1ccccc1)Nc1ccccc1Sc1ccccc1	inactive
N=C(N=C(N)N)Nc1cccc(Cl)c1	inactive
C[C@H]1CC/C=C\[C@H]2O[C@@]34C=CCN(c5ccc(Cl)cc5)C(=O)[C@H]3N(CCO)C(=O)[C@]4(C)[C@@H]2C(=O)O1	inactive
C=CC(=O)Nc1cccc([C@@H](CCc2ccc(OC)c(OC)c2)OC(=O)[C@@H]2CCCCN2C(=O)C(=O)C(C)(C)CC)c1	inactive
CN(C)CCCNC(=O)[C@H]1[C@H](CO)[C@H]2Cn3c(ccc(-c4cccc(C(=O)N(C)C)c4)c3=O)[C@@H]1N2	inactive
CO[C@H]1CN(C)C(=O)c2cc(NS(=O)(=O)c3cn(C)cn3)ccc2OC[C@@H](C)N(CC2CC2)C[C@@H]1C	inactive
C[C@H](CO)N1C[C@H](C)[C@@H](CN(C)S(=O)(=O)c2ccc(F)cc2)OCCCC[C@H](C)Oc2ccc(NC(=O)C3CCCCC3)cc2C1=O	inactive
CC(C)NC(=O)N(C)C[C@@H]1Oc2c(NC(=O)C3CCOCC3)cccc2C(=O)N([C@@H](C)CO)C[C@@H]1C	inactive
O=c1[nH][nH]c(=O)c(Cl)c1Cl	inactive

SMILES	cytotoxicity call
COc1cc2nc(N3CCCN(Cc4ccccc4)CC3)nc(NC3CCN(Cc4ccccc4)CC3)c2cc1OC	active
COc1ccc(NC(=O)N(C)C[C@@H]2OCCCC[C@H](C)Oc3ccc(NC(=O)Nc4ccc5c(c4)OCO5)cc3C(=O)N([C@H](C)CO)C[C@@H]2C)cc1	inactive
C[C@H](CO)N1C[C@H](C)[C@@H](CN(C)Cc2ccc(-c3ccccc3)cc2)Oc2ccc(NC(=O)Nc3ccc4c(c3)OCO4)cc2CC1=O	inactive
C[C@H](CO)N1C[C@H](C)[C@@H](CN(C)S(=O)(=O)c2cccs2)Oc2ccc(NC(=O)C3CC3)cc2CC1=O	inactive
C[C@@H]1CN([C@@H](C)CO)C(=O)c2cccc(NS(=O)(=O)c3cn(C)cn3)c2O[C@@H]1CN(C)Cc1ccc(C(=O)Nc2ccccc2N)cc1	inactive
O=C(C[C@@H]1CC[C@@H]2[C@H](COC[C@H](O)CN2Cc2cccc(C(F)(F)F)c2)O1)NCCc1ccncc1	inactive
COc1ccc2c3c([nH]c2c1)[C@@H](CO)N(C[C@]13CN(CC2CCCCC2)C1)C(=O)Nc1cccc(c1)F	active
C[C@@H]1CN([C@H](C)CO)C(=O)Cc2cc(NC(=O)Nc3ccc(C(F)(F)F)cc3)ccc2O[C@H]1CN(C)Cc1ccc(C(F)(F)F)cc1	inactive
C[C@@H]1CN([C@H](C)CO)C(=O)c2cc(NC(=O)Nc3cccc4ccccc34)ccc2O[C@H]1CN(C)Cc1ccc(-c2ccccc2)cc1	active
CC(C)(C)[S@](=O)N1Cc2cc(C(=O)NCc3ccncc3)nc(-c3cccc(-c4ccc(C#N)cc4)c3)c2[C@@H]1CCO	inactive
C[C@@H]1CN([C@H](C)CO)S(=O)(=O)c2ccc(C#Cc3ccncc3)cc2O[C@H]1CN(C)C(=O)Nc1ccc2c(c1)OCO2	inactive
O=C(C[C@@H]1C[C@@H]2c3cc(NC(=O)c4ccc5c(c4)OCO5)ccc3O[C@@H]2[C@H](CO)O1)NCCc1ccccc1	active
C[C@@H]1CN([C@H](C)CO)C(=O)c2cc(NC(=O)CCC(F)(F)F)ccc2O[C@@H](C)CCCCO[C@@H]1CN(C)S(=O)(=O)c1ccc(Cl)cc1	inactive
C[C@H]1CN([C@@H](C)CO)C(=O)c2cccc(NC(=O)Nc3cccc4ccccc34)c2O[C@H]1CN(C)C(=O)Nc1ccccc1	inactive
COc1ccc(S(=O)(=O)Nc2cccc3c2O[C@@H](CN(C)S(=O)(=O)c2ccc(OC)cc2)[C@@H](C)CN([C@@H](C)CO)C3=O)cc1	inactive
C[C@H](CO)N1C[C@H](C)[C@@H](CN(C)Cc2ccc(Cl)c(Cl)c2)Oc2ccc(NC(=O)Cn3cnnn3)cc2CC1=O	inactive
Cc1noc(C)c1S(=O)(=O)Nc1cccc2c1O[C@H](CN(C)S(=O)(=O)c1ccc(Cl)cc1)[C@H](C)CN([C@H](C)CO)C2=O	inactive
Cc1ccc(S(=O)(=O)Nc2ccc3c(c2)C(=O)N([C@@H](C)CO)C[C@H](C)[C@H](CN(C)C(=O)C2CCCCC2)OCCCC[C@@H](C)O3)cc1	inactive
O=C(C[C@H]1CC[C@H]2[C@@H](COC[C@H](O)CN2Cc2cc(F)ccc2F)O1)N[C@H]1CCN(Cc2ccccc2)C1	inactive
C[C@H](CO)N1C[C@H](C)[C@H](CN(C)C(=O)C2CCCCC2)OCCCC[C@H](C)Oc2ccc(NC(=O)NC3CCCCC3)cc2C1=O	active
CC(C)(C)S(=O)N1Cc2cc(C(=O)Nc3ccc(-c4ccccc4)cc3)nc(-c3cccc(C#CCC4CCCC4)c3)c2[C@@H]1CCO (stereo partly drawn)	inactive
